Assay results: PubChem BioAssay AID1159580 (chemical genetic matrix, 2015)
In all, about 5,500 compounds went through this assay and about 2,000 (36%) were called active. Another 18% or so got no clear call; they are omitted. No stated cut-off is given here; in the data, active means normalized growth mostly below about 0.91 (no sharp cut-off); inconclusive means no clear call, values can overlap the other calls; inactive means mostly above about 0.92. The list shows a part of the results.

Assay: chemical genetic growth profiling, strain panel (AID 1159580);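 further: tested at 20 µM; growth read once vehicle control cultures reached saturation at 30 °C; 1 = growth at the plate median or of vehicle wells; lower values mean less growth of the strain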
Settings: growth OD

Measured: normalized growth

C[C@@H]1O[C@@H](O[C@H]2[C@@H](Oc3cc(O)c4c(c3)O[C@H](c3ccc(O)cc3)CC4=O)O[C@H](CO)[C@@H](O)[C@@H]2O)[C@H](O)[C@H](O)[C@H]1O
inactive: S. cerevisiae deletion strains, locus YJR075W, strain HOC1, hits give low values 0.996 | S. cerevisiae deletion strains, locus YKL009W, strain mrt4, hits give low values 0.997 | S. cerevisiae deletion strains, locus YKL068W, hits give low values 1 | S. cerevisiae deletion strains, locus YKL085W, strain MDH1 (second series), hits give low values 0.996 | S. cerevisiae deletion strains, locus YKL085W, strain MDH1, hits give low values 0.996 | S. cerevisiae deletion strains, locus YKL160W, strain elf1, hits give low values 0.971 | S. cerevisiae deletion strains, locus YKL190W, strain CNB1, hits give low values 1 | S. cerevisiae deletion strains, locus YKR001C, strain vps1, hits give low values 1.01 | S. cerevisiae deletion strains, locus YKR026C, strain gcn3, hits give low values 0.996 | S. cerevisiae deletion strains, locus YKR091W, strain srl3, hits give low values 0.969 | S. cerevisiae deletion strains, locus YLL001W, strain dnm1, hits give low values 0.952 | S. cerevisiae deletion strains, locus YLL026W, hits give low values 0.974 | S. cerevisiae deletion strains, locus YLL041C, strain sdh2, hits give low values 0.983 | S. cerevisiae deletion strains, locus YLR027C, strain aat2, hits give low values 0.967 | S. cerevisiae deletion strains, locus YLR039C, strain RIC1, hits give low values 0.97 | S. cerevisiae deletion strains, locus YLR058C, strain SHM2, hits give low values 0.977 | S. cerevisiae deletion strains, locus YLR102C, strain apc9, hits give low values 1 | S. cerevisiae deletion strains, locus YLR113W, strain HOG1, hits give low values 0.969 | S. cerevisiae deletion strains, locus YLR221C, strain rsa3, hits give low values 0.957 | S. cerevisiae deletion strains, locus YLR258W, strain gsy2, hits give low values 0.981 | S. cerevisiae deletion strains, locus YLR262C, strain YPT6 (second series), hits give low values 0.979 | S. cerevisiae deletion strains, locus YLR262C, strain YPT6, hits give low values 0.969 | S. cerevisiae deletion strains, locus YLR268W, strain sec22, hits give low values 1.01 | S. cerevisiae deletion strains, locus YLR320W, strain mms22, hits give low values 0.969 | S. cerevisiae deletion strains, locus YLR330W, strain CHS5, hits give low values 0.99 | S. cerevisiae deletion strains, locus YLR342W, strain FKS1 (second series), hits give low values 1.03 | S. cerevisiae deletion strains, locus YLR342W, strain FKS1, hits give low values 0.98 | S. cerevisiae deletion strains, locus YLR357W, strain rsc2, hits give low values 0.956 | S. cerevisiae deletion strains, locus YLR370C, strain arc18, hits give low values 0.981 | S. cerevisiae deletion strains, locus YLR371W, strain rom2, hits give low values 0.997 | S. cerevisiae deletion strains, locus YLR384C, strain iki3, hits give low values 0.963 | S. cerevisiae deletion strains, locus YLR418C, strain cdc73, hits give low values 1.03 | S. cerevisiae deletion strains, locus YML016C, strain PPZ1, hits give low values 0.984 | S. cerevisiae deletion strains, locus YML032C, strain rad52, hits give low values 0.996 | S. cerevisiae deletion strains, locus YML120C, strain ndi1, hits give low values 0.953 | S. cerevisiae deletion strains, locus YML124C, strain tub3, hits give low values 0.993 | S. cerevisiae deletion strains, locus YMR058W, strain fet3, hits give low values 0.972 | S. cerevisiae deletion strains, locus YMR078C, strain ctf18, hits give low values 0.993 | S. cerevisiae deletion strains, locus YMR125W, strain sto1, hits give low values 0.941 | S. cerevisiae deletion strains, locus YMR129W, hits give low values 0.974 | S. cerevisiae deletion strains, locus YMR205C, strain PFK2, hits give low values 0.962 | S. cerevisiae deletion strains, locus YMR223W, strain ubp8, hits give low values 0.991 | S. cerevisiae deletion strains, locus YMR231W, strain pep5, hits give low values 0.983 | S. cerevisiae deletion strains, locus YMR263W, strain SAP30, hits give low values 0.987 | S. cerevisiae deletion strains, locus YMR307W, strain GAS1, hits give low values 1.04 | S. cerevisiae deletion strains, locus YNL067W, strain RPL9B, hits give low values 1 | S. cerevisiae deletion strains, locus YNL071W, strain lat1, hits give low values 0.979 | S. cerevisiae deletion strains, locus YNL128W, strain TEP1, hits give low values 0.975 | S. cerevisiae deletion strains, locus YNL153C, strain GIM3, hits give low values 0.981 | S. cerevisiae deletion strains, locus YNL183C, strain NPR1, hits give low values 0.92 | S. cerevisiae deletion strains, locus YNL209W, strain ssb2, hits give low values 0.971 | S. cerevisiae deletion strains, locus YNL233W, strain BNI4, hits give low values 0.991 | S. cerevisiae deletion strains, locus YNL248C, strain rpa49, hits give low values 0.977 | S. cerevisiae deletion strains, locus YNL250W, strain rad50, hits give low values 0.982 | S. cerevisiae deletion strains, locus YNL271C, strain bni1, hits give low values 0.999 | S. cerevisiae deletion strains, locus YNL298W, strain CLA4, hits give low values 1 | S. cerevisiae deletion strains, locus YNL307C, strain MCK1, hits give low values 1 | S. cerevisiae deletion strains, locus YNL322C, strain KRE1 (second series), hits give low values 0.951 | S. cerevisiae deletion strains, locus YNL322C, strain KRE1, hits give low values 0.987 | S. cerevisiae deletion strains, locus YNR049C, strain mso1, hits give low values 0.961 | S. cerevisiae deletion strains, locus YNR052C, strain pop2, hits give low values 0.998 | S. cerevisiae deletion strains, locus YOL006C, strain TOP1, hits give low values 0.962 | S. cerevisiae deletion strains, locus YOL012C, strain htz1 1.14 | S. cerevisiae deletion strains, locus YOL147C, strain pex11, hits give low values 1 | S. cerevisiae deletion strains, locus YOR001W, strain rrp6, hits give low values 0.998 | S. cerevisiae deletion strains, locus YOR061W, strain CKA2, hits give low values 0.967 | S. cerevisiae deletion strains, locus YOR069W, strain VPS5, hits give low values 0.99 | S. cerevisiae deletion strains, locus YOR070C, strain gyp1, hits give low values 0.981 | S. cerevisiae deletion strains, locus YOR080W, strain dia2, hits give low values 0.967 | S. cerevisiae deletion strains, locus YOR083W, strain WHI5, hits give low values 0.947 | S. cerevisiae deletion strains, locus YOR106W, strain vam3, hits give low values 0.954 | S. cerevisiae deletion strains, locus YOR136W, strain idh2, hits give low values 0.999 | S. cerevisiae deletion strains, locus YOR144C, strain elg1, hits give low values 1 | S. cerevisiae deletion strains, locus YOR184W, strain ser1, hits give low values 0.991 | S. cerevisiae deletion strains, locus YOR231W, strain MKK1, hits give low values 0.98 | S. cerevisiae deletion strains, locus YOR265W, strain rbl2, hits give low values 0.983 | S. cerevisiae deletion strains, locus YOR270C, strain vph1, hits give low values 0.915 | S. cerevisiae deletion strains, locus YOR290C, strain snf2, hits give low values 0.919 | S. cerevisiae deletion strains, locus YOR316C, strain cot1, hits give low values 0.992 | S. cerevisiae deletion strains, locus YPL051W, strain arl3, hits give low values 0.987 | S. cerevisiae deletion strains, locus YPL055C, strain LGE1, hits give low values 0.973 | S. cerevisiae deletion strains, locus YPL078C, strain atp4, hits give low values 0.968 | S. cerevisiae deletion strains, locus YPL106C, strain sse1, hits give low values 0.942 | S. cerevisiae deletion strains, locus YPL240C, strain hsp82, hits give low values 0.973 | S. cerevisiae deletion strains, locus YPL241C, strain CIN2, hits give low values 0.991 | S. cerevisiae deletion strains, locus YPL256C, strain CLN2, hits give low values 0.998 | S. cerevisiae deletion strains, locus YPR119W, strain clb2, hits give low values 1 | S. cerevisiae deletion strains, locus YPR141C, strain kar3, hits give low values 0.992 | S. cerevisiae deletion strains, locus YPR163C, strain tif3, hits give low values 1 | S. cerevisiae deletion strains, locus YPR167C, strain met16, hits give low values 0.998 | S. cerevisiae deletion strains, strain wtn01, hits give low values 0.997 | S. cerevisiae strains, strain wild type, hits give low values 0.98
